PAX8 inh HTS = inhibitors of PAX8-driven TPO luciferase reporter, primary screen, RMG-I cells, single concentration; SteadyGlo, 24 h; inhibition, % at 12.6 µM; 1.2% of 360,000 active;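 active means mean replicate inhibition at least 60% with every replicate also reaching 60%; inconclusive means only one of the two criteria is met; inactive means mean below 60% and not all replicates reaching 60%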;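 further: luciferase light reporting Pax8 driven TPO promoter activity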
TRPM1 prom inh = inhibitors of MITF-dependent TRPM1 promoter reporter, primary screen, cell-based, SK-MEL-5, single point, luciferase; SK-MEL-5 TRPM1 promoter luciferase, 24 h; inhibition, % at 12.5 µM; 0.83% of 330,000 active;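 active means mean inhibition across replicates of 60% or more, whatever share of single replicates reaches that level; inconclusive means some that reach 60%, reason not given; inactive means mean inhibition across replicates below 60%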
EBV LMP1 NFkB = EBV LMP1-driven NF-kappaB luciferase reporter inhibitors, primary screen, cell-based, luminescence, single point; LMP1-induced NF-kappaB luciferase reporter cells; inhibition, % at 12.5 µM; 0.69% of 350,000 active; in the data active means inhibition above about 41%; inconclusive means no clear call, values can overlap the other calls
LGR2 antag = inhibitors of bursicon-induced LGR2 CRE-luciferase signal, primary screen, cell-based, HEK293, CRE-luciferase reporter, bursicon stimulation; bursicon-stimulated, 4 h; inhibition, % at 9.99 µM; 0.35% of 380,000 active;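 active means drop in luminescence signal, shown as inhibition above about 50% in the replicate tests, limit read from the data, passing the limit was not always enough; inconclusive means probably only some replicates passing the limit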;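 further: agonist challenge used bursicon conditioned medium at about half maximal strength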
Shn3 inh set2 = reduction of Shn3 3'UTR firefly luciferase signal, primary screen, Schnurri-3 inhibitor project, cell-based, Clone20 osteoblasts, set 2; 0.52% of 360,000 active; Clone20 osteoblast Shn3 3'UTR firefly luciferase, 24 h; inhibition, % at 12.5 µM;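 active means mean inhibition of at least 75% with every replicate also reaching 75%; inconclusive means mean inhibition at least 75% but some replicate below; inactive means mean inhibition below 75%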
EWS-Fli inh = EWS/Fli-driven NR0B1 reporter inhibitors, primary screen, A673 cells, NR0B1 luciferase, luminescence, MLPCN library; inhibition, % at 12.6 µM; 0.67% of 350,000 active; viability-normalised;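 active means mean inhibition of at least 50% after viability correction, with every replicate also passing that limit; inconclusive means mean reaches 50% but only one of two replicates passes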;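 further: firefly luciferase signal divided by Alamar Blue viability fluorescence both relative to DMSO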
Of the large screens only hits and unclear results are named; the others gave an inactive call. Only some compounds are listed: those with a hit (about 2.2% of all), similar ones and a draw of the others.

Cc1cccc(C)c1NC(=O)c1nc(S(=O)(=O)Cc2ccccc2)ncc1Cl	TRPM1 prom inh 91, EBV LMP1 NFkB 44, Shn3 inh set2 96, EWS-Fli inh 73
CC(Sc1nc2ccccc2c(=O)n1C)C(=O)N(C)C1CCCCC1 (configuration not stated)	Shn3 inh set2 88.5
O=S(=O)(Nc1cccc2cccnc12)c1ccccc1	PAX8 inh HTS 105.4, TRPM1 prom inh 89.5, EWS-Fli inh 70.5
C=C1C(=O)C2=CC1CCC(=O)C1(C)CCC(OC(C)=O)C(C)(C)C1CC2O (configuration not stated)	PAX8 inh HTS 105, EBV LMP1 NFkB inconclusive, LGR2 antag 103, Shn3 inh set2 84, EWS-Fli inh 57 (no result: TRPM1 prom inh)
Cc1cc(C)c2nc(NNC(=O)c3ccc(S(=O)(=O)N4CCc5ccccc5C4)cc3)sc2c1	PAX8 inh HTS 62, TRPM1 prom inh 78, EBV LMP1 NFkB inconclusive, Shn3 inh set2 93 (no result: LGR2 antag)
CC(=O)Nc1cc(-c2cccc(C(=O)NCCN(C)C)c2)cn2c(-c3cccc(C(F)(F)F)c3)cnc12	PAX8 inh HTS 106, EWS-Fli inh 55 (no result: TRPM1 prom inh, EBV LMP1 NFkB)
O=C(c1cccnc1)N1C[C@H]2[C@@H](c3ccccc31)[C@H](CO)N2C(=O)C1CCOCC1	none (no result: TRPM1 prom inh, EBV LMP1 NFkB, Shn3 inh set2)
O=C(CCl)N1c2ccccc2SCC1c1ccccc1 (configuration not stated)	TRPM1 prom inh 79, EWS-Fli inh 61
COc1cccc(C#Cc2ccc3c(c2)O[C@@H](CN(C)C(=O)c2ccccn2)[C@H](C)CN([C@@H](C)CO)S3(=O)=O)c1	PAX8 inh HTS 73.3 (no result: TRPM1 prom inh, EBV LMP1 NFkB, Shn3 inh set2)
CC(C)NC1=C(Cl)C(=O)c2ccccc2C1=O	TRPM1 prom inh 80 (no result: PAX8 inh HTS, LGR2 antag, EWS-Fli inh)
CCO[C@@H]1OC(C(=O)O)=C[C@H](c2coc3ccccc3c2=O)[C@H]1CCCO	none
C=CCNC1=C(Cl)C(=O)c2ccccc2C1=O	TRPM1 prom inh 63
Cc1ccccc1NC(=O)c1nc(S(C)(=O)=O)ncc1Cl	Shn3 inh set2 97, EWS-Fli inh 74
O=C(c1[nH]c(C(F)(F)F)nc1-c1ccccc1)N1CCN(c2cccc(C(F)(F)F)n2)CC1	EWS-Fli inh 55 (no result: TRPM1 prom inh, EBV LMP1 NFkB)
COc1ccc(-c2cnc3c(c2)C(=O)N([C@@H](C)CO)C[C@@H](C)[C@H](CN(C)S(=O)(=O)c2ccc(OC)cc2)O3)cc1	none (no result: PAX8 inh HTS, TRPM1 prom inh, EBV LMP1 NFkB, Shn3 inh set2)
Cc1cc(C)c2sc(N(CCCN(C)C)C(=O)c3ccc(S(=O)(=O)N4CCc5ccccc5C4)cc3)nc2c1	TRPM1 prom inh 89 (no result: PAX8 inh HTS, LGR2 antag, EWS-Fli inh)
Cc1noc(C)c1S(=O)(=O)Nc1ccc2c(c1)CC(=O)N([C@@H](C)CO)C[C@@H](C)[C@@H](CN(C)Cc1ccc(C(=O)Nc3ccccc3N)cc1)O2	none (no result: TRPM1 prom inh, EBV LMP1 NFkB, Shn3 inh set2, EWS-Fli inh)
Cc1ccc(NCC(=O)c2ccccc2)cc1Cl	none (no result: PAX8 inh HTS, LGR2 antag, EWS-Fli inh)
C[C@H](CO)N1C[C@H](C)[C@@H](CN(C)Cc2ccc(C(F)(F)F)cc2)Oc2ccc(NS(=O)(=O)c3ccc(F)cc3)cc2C1=O	none (no result: TRPM1 prom inh, EBV LMP1 NFkB, Shn3 inh set2)
O=C(Nc1cc(S(=O)(=O)N2CCOCC2)ccc1N1CCOCC1)c1ccc([N+](=O)[O-])s1	TRPM1 prom inh 83.3
COc1ccc(C(=O)NC(=S)NNC(=O)COc2ccccc2)cc1	PAX8 inh HTS 109.3
C[C@H]1CN([C@@H](C)CO)C(=O)c2cc(-c3ccc(F)cc3)cnc2O[C@@H]1CN(C)C(=O)Nc1ccc(F)cc1	none (no result: PAX8 inh HTS, TRPM1 prom inh, EBV LMP1 NFkB, Shn3 inh set2)
CCS(=O)(=O)N1CCC2(CC1)CN(C(=O)NC(C)C)[C@H](CO)c1c2c2ccc(OC)cc2n1C	none (no result: TRPM1 prom inh, EBV LMP1 NFkB, Shn3 inh set2)
COC(=O)c1c(NC(=O)/C=C/C(=O)O)sc(Cc2ccccc2)c1C	none (no result: PAX8 inh HTS, LGR2 antag, EWS-Fli inh)
OC[C@H]1[C@@H](c2ccc(-c3cccnc3)cc2)[C@@H]2CN(CC3CCOCC3)CCCCN12	none (no result: TRPM1 prom inh, EBV LMP1 NFkB, LGR2 antag, Shn3 inh set2)
CCC(C)c1ccc(S(=O)(=O)N2CCN(C(=O)c3ccc(Cl)c(S(=O)(=O)N4CCOCC4)c3)CC2)cc1 (configuration not stated)	Shn3 inh set2 89.7
N#Cc1cccc(-c2ccc(C3[C@@H]4CN(C(=O)Cc5ccccc5)C[C@H]3N4)cc2)c1 (some centres not stated)	none (no result: TRPM1 prom inh, EBV LMP1 NFkB, Shn3 inh set2)
Cc1cc(C)c(NS(=O)(=O)c2cccc3cccnc23)c(C)c1	none
NC(=O)C1(N2CCCCC2)CCN(C(=O)c2ccc(-n3cnnn3)cc2)CC1	EBV LMP1 NFkB 64 (no result: PAX8 inh HTS, LGR2 antag, EWS-Fli inh)
CCCNC(=O)N(C)C[C@@H]1Oc2ncc(C3=CCCC3)cc2C(=O)N([C@@H](C)CO)C[C@H]1C	none (no result: TRPM1 prom inh, EBV LMP1 NFkB, Shn3 inh set2)
O=C(C1CCCCC1)N1CC2(C1)[C@H](c1ccccc1)[C@H](CO)N2C(=O)NC1CCCC1	none (no result: PAX8 inh HTS, TRPM1 prom inh, EBV LMP1 NFkB, Shn3 inh set2)
O=C(Nc1ccc2nc3n(c(=O)c2c1)CCCCC3)c1ccccc1[N+](=O)[O-]	none (no result: EWS-Fli inh)
CC1CCC(C(C)C)C(OC(=O)Cn2c(-c3ccc(F)cc3)[n+](C)c3ccccc32)C1 (configuration not stated)	PAX8 inh HTS 94, TRPM1 prom inh 80, LGR2 antag inconclusive
COc1ccccc1C(=O)NNC(=S)NC(=O)c1cc(OC)c(OC)c(OC)c1	PAX8 inh HTS 62.6
COc1ccccc1N1CCN(C(=O)c2[nH]c(C(F)(F)F)nc2-c2ccccc2)CC1	EWS-Fli inh 72 (no result: TRPM1 prom inh, EBV LMP1 NFkB)
COc1ccc(S(=O)(=O)Nc2ccc3c(c2)C(=O)N([C@H](C)CO)C[C@H](C)[C@@H](CN(C)C(=O)CCC(F)(F)F)OCCCC[C@H](C)O3)cc1	none (no result: TRPM1 prom inh, EBV LMP1 NFkB, Shn3 inh set2)
CN=c1scc(-c2ccc([N+](=O)[O-])cc2)n1/N=C/c1ccco1	none
C[C@@H]1CCCCO[C@H](CN(C)Cc2ccccc2)[C@H](C)CN([C@H](C)CO)C(=O)c2cc(NC(=O)Nc3ccc(C(F)(F)F)cc3)ccc2O1	PAX8 inh HTS 107 (no result: TRPM1 prom inh, EBV LMP1 NFkB, Shn3 inh set2)
CC1=C([N+](=O)[O-])C(c2cccc(Br)c2)C2=C(N1)c1ccccc1C2=O (configuration not stated)	PAX8 inh HTS 85, TRPM1 prom inh 61 (no result: LGR2 antag, EWS-Fli inh)
Cc1cc(C)cc(OCC(=O)N/N=C/c2ccc([N+](=O)[O-])o2)c1	TRPM1 prom inh 66
COc1ccc2c3c(n(C)c2c1)[C@@H](CO)N(Cc1ccccc1OC)CC31CCN(C)CC1	none (no result: PAX8 inh HTS, TRPM1 prom inh, EBV LMP1 NFkB, Shn3 inh set2)
CCCOc1ccc(/C=N/NC(=S)Nc2ccccc2[N+](=O)[O-])c(O)c1	PAX8 inh HTS 94, LGR2 antag 83 (no result: TRPM1 prom inh, EBV LMP1 NFkB, Shn3 inh set2, EWS-Fli inh)
Cc1cccc(C(=O)Nc2cccc(C(=O)N/N=C/c3ccccn3)c2)c1	none
O=C(Nc1cccc(S(=O)(=O)N2CCOCC2)c1)c1ccc(Cl)nc1	none
Cc1ccc(NC(=O)c2ccc([N+](=O)[O-])s2)cc1S(=O)(=O)N1CCOCC1	PAX8 inh HTS 101.3, TRPM1 prom inh 92.2
